From PubChem BioAssay (NCI)
Compounds without any hit were thinned out: in the full panel of roughly 83,000, 20% have a hit.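 Cells were grown in 96-well plates and exposed to the test compound at a single concentration for 48 hours; results are reported as percent growth, with values below 10 considered active.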 A number with no mark means an inactive call. Activity calls are given as the source filed them.

Assays:
Experiment in all cases: NCI-60 one-dose screen, 48 h (100 = growth as untreated, 0 = no growth, -100 = all killed)
NCI-H226 lung = details: 10 µM
NCI-H322M lung = details: 10 µM unless noted
HOP-62 NSCLC = details: 10 µM unless noted
NCI-H460 lung = details: 10 µM unless noted
NCI-H522 lung = details: 10 µM
A549/ATCC NSCLC = details: 10 µM unless noted
786-0 renal = details: 10 µM unless noted
COLO 205 colon = details: 10 µM unless noted
DU-145 prostate = details: 10 µM unless noted
K-562 leukemia = details: 10 µM unless noted
MALME-3M melanoma = details: 10 µM unless noted
MDA-MB-231 breast = details: 10 µM unless noted
RXF 393 renal = details: 10 µM unless noted
SF-268 CNS = details: 10 µM unless noted
SF-295 CNS = details: 10 µM unless noted
SF-539 CNS = details: 10 µM unless noted
UACC-257 melanoma = details: 10 µM unless noted
M14 melanoma = details: 10 µM unless noted
HOP-92 NSCLC = details: 10 µM unless noted

## Clc1ccc(C2=NN(c3ccccc3)[C@H](c3cn(-c4ccccc4)nc3-c3ccccc3)C2)cc1
NCI-H226 lung
  growth: 96.1%
NCI-H322M lung
  growth: 101%
HOP-62 NSCLC
  growth: 108%
NCI-H460 lung
  growth: 108%
NCI-H522 lung
  growth: 91.5%
A549/ATCC NSCLC
  growth: 97.8%
786-0 renal
  growth: 103%
COLO 205 colon
  growth: 114%
DU-145 prostate
  growth: 119%
K-562 leukemia
  growth: 111%
MALME-3M melanoma
  growth: 103%
MDA-MB-231 breast
  growth: 96.6%
RXF 393 renal
  growth: 106%
SF-268 CNS
  growth: 109%
SF-295 CNS
  growth: 108%
SF-539 CNS
  growth: 107%
UACC-257 melanoma
  growth: 92.2%
M14 melanoma
  growth: 109%

## COC(=O)CCC(=O)c1ccccc1
NCI-H226 lung
  growth: 115%
NCI-H322M lung
  growth: 119%
HOP-62 NSCLC
  growth: 116%
NCI-H460 lung
  growth: 106%
NCI-H522 lung
  growth: 106%
A549/ATCC NSCLC
  growth: 95.4%
786-0 renal
  growth: 94.7%
COLO 205 colon
  growth: 115%
DU-145 prostate
  growth: 106%
K-562 leukemia
  growth: 96.9%
MALME-3M melanoma
  growth: 158%
MDA-MB-231 breast
  growth: 111%
RXF 393 renal
  growth: 139%
SF-268 CNS
  growth: 107%
SF-295 CNS
  growth: 91.8%
SF-539 CNS
  growth: 99.9%
UACC-257 melanoma
  growth: 106%
M14 melanoma
  growth: 103%

## O=C1C(Cl)=C(NCCCN2CCOCC2)C(=O)c2ccccc21
NCI-H226 lung
  growth: 107%
NCI-H322M lung
  growth: 98.5%
HOP-62 NSCLC
  growth: 120%
NCI-H460 lung
  growth: 99.2%
HOP-92 NSCLC
  growth: 106%
NCI-H522 lung
  growth: 89.9%
A549/ATCC NSCLC
  growth: 98.8%
786-0 renal
  growth: 113%
DU-145 prostate
  growth: 126%
K-562 leukemia
  growth: 60.3%
MDA-MB-231 breast
  growth: 97.3%
RXF 393 renal
  growth: 108%
SF-268 CNS
  growth: 106%
SF-295 CNS
  growth: 109%
SF-539 CNS
  growth: 125%
UACC-257 melanoma
  growth: 73.3%
M14 melanoma
  growth: 101%

## Cc1ccc(S(=O)(=O)N(c2ccc(Cl)cc2)c2ccc(Br)cc2C(=O)O)cc1
NCI-H226 lung
  growth: 97.7%
NCI-H322M lung
  growth: 114%
HOP-62 NSCLC
  growth: 105%
NCI-H460 lung
  growth: 107%
NCI-H522 lung
  growth: 102%
A549/ATCC NSCLC
  growth: 105%
786-0 renal
  growth: 114%
COLO 205 colon
  growth: 116%
DU-145 prostate
  growth: 117%
K-562 leukemia
  growth: 107%
MDA-MB-231 breast
  growth: 119%
RXF 393 renal
  growth: 100%
SF-268 CNS
  growth: 111%
SF-295 CNS
  growth: 112%
SF-539 CNS
  growth: 102%
UACC-257 melanoma
  growth: 101%
M14 melanoma
  growth: 117%

## OC[C@@H](O)[C@@H](O)CO
NCI-H226 lung
  growth: 98.6%
NCI-H322M lung
  growth: 105%
HOP-62 NSCLC
  growth: 126%
NCI-H460 lung
  growth: 107%
HOP-92 NSCLC
  growth: 101%
NCI-H522 lung
  growth: 96.6%
A549/ATCC NSCLC
  growth: 104%
786-0 renal
  growth: 104%
DU-145 prostate
  growth: 111%
MALME-3M melanoma
  growth: 97.3%
MDA-MB-231 breast
  growth: 94.7%
RXF 393 renal
  growth: 110%
SF-268 CNS
  growth: 108%
SF-295 CNS
  growth: 94.7%
SF-539 CNS
  growth: 102%
UACC-257 melanoma
  growth: 105%
M14 melanoma
  growth: 106%

## COc1cc(/C=C/c2cc(/C=C/c3ccc(O)c(OC)c3)n(-c3ccccc3)n2)ccc1O
NCI-H226 lung
  growth: -8.19% (active)
NCI-H322M lung
  growth: -3.64% (active)
HOP-62 NSCLC
  growth: -67.7% (active)
NCI-H460 lung
  growth: 0.0675% (active)
NCI-H522 lung
  growth: -30.2% (active)
A549/ATCC NSCLC
  growth: 8.4% (active)
786-0 renal
  growth: -76.7% (active)
COLO 205 colon
  growth: -84.1% (active)
DU-145 prostate
  growth: -45.7% (active)
K-562 leukemia
  growth: -15.5% (active)
MALME-3M melanoma
  growth: -39% (active)
MDA-MB-231 breast
  growth: 5.23% (active)
RXF 393 renal
  growth: -70% (active)
SF-268 CNS
  growth: -12.5% (active)
SF-295 CNS
  growth: -71.5% (active)
SF-539 CNS
  growth: -39.8% (active)
UACC-257 melanoma
  growth: 16%
M14 melanoma
  growth: -56% (active)

## CCCCNNC(=O)c1ccc(Br)cc1
NCI-H226 lung
  growth: 62.5%
NCI-H322M lung
  growth: 59.3%
HOP-62 NSCLC
  growth: 55.5%
NCI-H460 lung
  growth: 50.1%
A549/ATCC NSCLC
  growth: 57.6%
786-0 renal
  growth: 79%
COLO 205 colon
  growth: 46.1%
DU-145 prostate
  growth: 50.9%
K-562 leukemia
  growth: 29.9%
MDA-MB-231 breast
  growth: 76.1%
RXF 393 renal
  growth: 69.5%
SF-268 CNS
  growth: 56.4%
SF-295 CNS
  growth: 38.4%
SF-539 CNS
  growth: 61.4%
UACC-257 melanoma
  growth: 16.3%
M14 melanoma
  growth: 42%

## COc1cc(/C=C/C(=O)C2=C(/C=C/c3ccc(O)c(OC)c3)NC(=O)NC2c2ccc(O)c(OC)c2)ccc1O (stereo not given)
NCI-H226 lung
  growth: 91.8%
NCI-H322M lung
  growth: 102%
HOP-62 NSCLC
  growth: 123%
NCI-H460 lung
  growth: 89.1%
HOP-92 NSCLC
  growth: 88.9%
A549/ATCC NSCLC
  growth: 78.9%
786-0 renal
  growth: 100%
DU-145 prostate
  growth: 111%
K-562 leukemia
  growth: 87%
MALME-3M melanoma
  growth: 117%
MDA-MB-231 breast
  growth: 67.7%
RXF 393 renal
  growth: 97.1%
SF-268 CNS
  growth: 93.5%
SF-295 CNS
  growth: 93.1%
SF-539 CNS
  growth: 87%
UACC-257 melanoma
  growth: 85.6%
M14 melanoma
  growth: 94%

## Cn1c2ccccc2c2nn(Cc3ccccc3)c(=O)nc21
NCI-H226 lung
  growth: 86.6%
NCI-H322M lung
  growth: 113%
HOP-62 NSCLC
  growth: 94.2%
NCI-H460 lung
  growth: 102%
NCI-H522 lung
  growth: 103%
A549/ATCC NSCLC
  growth: 105%
786-0 renal
  growth: 108%
COLO 205 colon
  growth: 119%
DU-145 prostate
  growth: 113%
K-562 leukemia
  growth: 109%
MDA-MB-231 breast
  growth: 103%
RXF 393 renal
  growth: 103%
SF-268 CNS
  growth: 103%
SF-295 CNS
  growth: 97.4%
SF-539 CNS
  growth: 99.7%
UACC-257 melanoma
  growth: 101%
M14 melanoma
  growth: 104%
